# LYPLA1 inh: LYPLA1 (human) inhibition in PME1 counter-screen; O75608; recombinant LYPLA1, FP-Rh probe fluorescence polarization; inhibition, % at 5.9 µM; hit rate 0.16% among 320,000; AID 2174;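 active = inhibition above the mean of all tested compounds plus 3 SD, set per campaign, cut at about 14% in these data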;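 also: inhibitors block serine hydrolase probe labeling of LYPLA1 so polarization falls; 0% = enzyme with DMSO and 100% = wells lacking LYPLA1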
# PP1 counter: blocks human PP1-alpha phosphatase, a PP5 counter-screen; purified PP1alpha, OMFP fluorescence; hit rate 0.9% among 320,000; AID 2235; inhibition, % at 6.7 µM;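 active = inhibition above the mean inhibition of all tested compounds plus 3 SD, computed separately for each screening campaign, cut at about 15% in these data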
# LYPLA2 inh: counter-screen for PME1 inhibitors: inhibitors of human LYPLA2 | O95372 | AID 2177 | recombinant LYPLA2, FP-Rh probe fluorescence polarization | inhibition, % at 5.9 µM | hit rate 0.38% among 320,000;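 active = inhibition above the screen-wide mean plus 3 SD, limit set per campaign, cut at about 26% in these data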;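 also: 0% = LYPLA2 with DMSO and 100% = wells lacking LYPLA2 enzyme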
# Target sequence (O95372 whole entry, looked up): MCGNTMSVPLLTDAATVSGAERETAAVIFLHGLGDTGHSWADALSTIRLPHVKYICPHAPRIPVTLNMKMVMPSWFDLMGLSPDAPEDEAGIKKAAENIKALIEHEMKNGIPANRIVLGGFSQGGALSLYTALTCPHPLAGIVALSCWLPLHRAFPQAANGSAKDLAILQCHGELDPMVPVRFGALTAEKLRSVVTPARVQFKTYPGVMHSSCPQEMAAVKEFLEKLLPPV
# PME-1 primary: blocks human protein phosphatase methylesterase 1; Q9Y570; recombinant PME-1, FP-Rh probe fluorescence polarization; inhibition, % at 5.9 µM; hit rate 0.53% among 320,000; AID 2130;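 active = inhibition above the campaign mean of all compounds plus 3 SD, cut at about 26% in these data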;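 also: competitive labeling of PME-1 active site by serine hydrolase directed probe; 0% = PME-1 with DMSO and 100% = wells lacking PME-1 enzyme; inhibitors block probe labeling so polarization falls and inhibition rises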
# PP5 inh: PP5 (human) phosphatase inhibition. P53041. purified PP5c, OMFP substrate fluorescence. inhibition, % at 6.7 µM. hit rate 0.18% among 320,000. AID 1987;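 active = inhibition above the campaign's mean inhibition across all tested compounds plus 3 SD, cut at about 9.5% in these data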;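 also: 0% = DMSO only and 100% = 100 µM cantharidin control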
# Target sequence (P53041 whole entry, looked up): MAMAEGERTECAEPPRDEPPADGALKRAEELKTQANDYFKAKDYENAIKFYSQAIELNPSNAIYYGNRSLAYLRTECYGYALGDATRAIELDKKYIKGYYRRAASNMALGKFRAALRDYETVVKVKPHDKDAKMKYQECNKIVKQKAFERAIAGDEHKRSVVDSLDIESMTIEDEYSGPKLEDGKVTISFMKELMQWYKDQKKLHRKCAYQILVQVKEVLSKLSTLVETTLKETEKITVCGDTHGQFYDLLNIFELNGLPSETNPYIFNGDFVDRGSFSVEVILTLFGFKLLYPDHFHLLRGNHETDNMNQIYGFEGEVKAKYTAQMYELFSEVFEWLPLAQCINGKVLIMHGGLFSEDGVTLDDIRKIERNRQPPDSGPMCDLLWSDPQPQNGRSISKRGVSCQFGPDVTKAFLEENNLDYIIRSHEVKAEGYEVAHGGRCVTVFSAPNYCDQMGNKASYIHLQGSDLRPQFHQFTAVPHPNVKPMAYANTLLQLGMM
# Fam108B inh: Fam108B inhibition, counter-screen for RBBP9 inhibitors | recombinant Fam108B, FP-Rh probe fluorescence polarization | inhibition, % at 9.51 µM | hit rate 0.33% among 300,000 | AID 1947;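 active = inhibition above the screen mean inhibition plus 3 SD, computed separately per campaign, cut at about 18% in these data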;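 also: inhibitors lower polarization as less probe binds the enzyme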
# Fam108b inh conf: Fam108b (mouse) hydrolase inhibition, confirmation assay. shares compounds with Fam108B inh. recombinant Fam108b, FP-Rh probe fluorescence polarization. inhibition, % at 9.51 µM. hit rate 44% among 930;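 active = inhibition above a limit from the primary screen, the mean over all compounds plus 3 SD, cut at about 19% in these data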;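 also: 0% = median of active Fam108b wells and 100% = catalytically dead S170A mutant; inhibitors free the probe so polarization falls as inhibition rises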
# Fam108b inh: inhibits mouse Fam108b in gel-based ABPP; shares compounds with Fam108B inh; recombinant Fam108b, fluorophosphonate probe; inhibition, % at 20 µM; hit rate 44% among 260; AID 588649; in the data active = inhibition above about 40%
# PP5 conf: confirmation of human PP5 phosphatase inhibitors | Purified PP5, fluorogenic phosphatase substrate, fluorescence | inhibition, % at 6.7 µM | shares compounds with PP5 inh | AID 2331 | hit rate 22% among 460; in the data active = inhibition above about 9.5%
# PP1 counter 3x: inhibits human PP1 phosphatase in PP5 counter-screen. hit rate 4% among 460. AID 2355. inhibition, % at 6.7 µM. PP1 enzyme, fluorescent phosphatase substrate. shares compounds with PP5 inh; in the data active = inhibition above about 16%
# LYPLA1 confirm: counter-screen for PME1 inhibitors: confirmation of human LYPLA1 inhibitors. hit rate 69% among 480. recombinant LYPLA1, FP-Rh probe fluorescence polarization. AID 2233. shares compounds with LYPLA1 inh. inhibition, % at 5.9 µM;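 active = mean inhibition across replicates above the hit cutoff set in the primary screen, cut at about 15% in these data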;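 also: loss of FP-Rh probe labeling of LYPLA1 seen as lower polarization; 0% = LYPLA1 with DMSO and 100% = wells lacking LYPLA1 enzyme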
# PP1 confirm: confirmation of human PP1 phosphatase inhibitors | hit rate 52% among 1,900 | inhibition, % at 6.7 µM | shares compounds with PP1 counter | purified PP1alpha, OMFP substrate fluorescence;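 active = mean PP1 inhibition above a set limit taken from the earlier primary screen, cut at about 15% in these data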
# PP5 inh counter: PP5 phosphatase inhibition, counter-screen for PP1 inhibitors | shares compounds with PP1 counter | purified PP5c, OMFP fluorescence | inhibition, % at 6.7 µM | hit rate 4% among 1,900 | AID 2360;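 active = mean PP5 inhibition over triplicate wells above about 9.5% taken from the earlier PP1 screen, limit read from the data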
# * = called active by the depositor; / = no result given. The list is not random: actives were taken first. Their share in the collection is about 1.8%.
SMILES,LYPLA1 inh,PP1 counter,LYPLA2 inh,PME-1 primary,PP5 inh,Fam108B inh,Fam108b inh conf,PP1 confirm,PP5 inh counter,others
Clc1ccccc1C(c1ccccc1)(c1ccccc1)n1ccnc1,-3.3,18.3*,-2.8,-14.2,0.8,31.9*,46.4*,5.5,-3.5,Fam108b inh=45.0*
CCNC(=S)NS(=O)(=O)c1ccc(CC)cc1,0.2,-0.7,-0.8,4.1,10.0*,-0.1,/,/,/,PP5 conf=-2.8;PP1 counter 3x=-2.2
COc1ccc2c(c1)cc(C(=O)N/N=C/c1c(O)c(C(=O)O)cc3ccccc13)n2C,3.8,34.8*,13.1,49.1*,3.7,43.2*,17.4,29.8*,0.6,
Cc1nc(C)c(-c2ccc(SCC(=O)Nc3cccc(Cl)c3C)nn2)s1,-6.8,-1.3,-0.2,9.7,-2.3,-2.4,/,/,/,
O=C1c2c(O)cccc2Cc2cccc(O)c21,-19.8,35.0*,2.1,36.8*,1.8,21.6*,43.4*,29.3*,-2.5,
Nc1c(C(=O)NC2CC2)sc2nc3c(c(-c4ccco4)c12)CC/C3=C/c1ccco1,-8.7,54.0*,2.1,9.6,1.5,32.6*,14.1,21.0*,5.4,
Cc1ccc(C(C)C)c(OCc2ccc(C(=O)N/N=C/c3ccc(O)cc3O)cc2)c1,-20.2,25.7*,1.8,35.4*,1.7,28.1*,8.8,34.2*,-2.2,
Cc1cc(C(=O)Nc2ccccc2C(=O)O)ccc1NC(=O)COc1cccc(C)c1C,-1.1,1.7,2.3,-1.8,0.2,3.0,/,/,/,
Oc1ccc(/C=N\Nc2cc(N3CCOCC3)nc(N3CCOCC3)n2)c(O)c1,1.1,0.0,2.6,7.3,14.3*,5.7,/,/,/,PP5 conf=35.8*;PP1 counter 3x=-0.1
S=C(NC1CCCCC1)N1CCOCCOCCN(C(=S)NC2CCCCC2)CCOCC1,2.5,1.3,0.3,2.3,9.8*,-3.8,/,/,/,PP5 conf=-0.5;PP1 counter 3x=1.5
Nc1nonc1C(=O)N/N=C/c1cc2c(cc1Br)OCO2,5.2,2.8,8.8,-35.0,4.2,-13.7,/,/,/,
Cc1ccc(-c2cc(-c3ccco3)c3c(N)c(C(=O)NN)oc3n2)cc1,-3.9,18.0*,5.3,6.3,2.9,30.0*,13.5,13.0,5.9,
CCc1ccc(S(=O)(=O)/N=C2\C=C(Nc3ccc(C(=O)O)cc3)C(=O)c3ccccc32)cc1,10.0,15.2*,17.8,29.9*,10.8*,57.7*,74.4*,16.4*,43.7*,Fam108b inh=0.0
NC(=O)CC(NC(=O)c1cccc(Br)c1)c1ccc(N2CCN(c3ccccn3)CC2)c([N+](=O)[O-])c1 (stereo unspecified),-4.3,7.4,23.3,7.2,0.1,0.0,/,/,/,
O=c1cc(-c2ccc(O)c(-c3c(O)cc(O)c4c(=O)cc(-c5ccc(O)cc5)oc34)c2)oc2cc(O)cc(O)c12,-21.5,30.8*,-34.7,4.9,0.6,44.1*,41.3*,21.1*,-1.9,Fam108b inh=75.0*
c1ccc(N2CCN(Cc3ccnc4ccccc34)CC2)cc1,0.8,6.6,10.2,8.6,2.0,1.5,/,/,/,
CC(C)CC(C)N1CCC(n2nccc2NC(=O)CCc2ccccc2)CC1 (stereo unspecified),2.5,-0.8,8.1,5.0,0.5,1.2,/,/,/,
O=C(O/N=C\c1ccc(N2CCOCC2)c([N+](=O)[O-])c1)c1ccc(F)cc1,4.5,-2.0,10.9,1.5,1.9,1.4,/,/,/,
CN(Cc1c(F)cccc1Cl)C(=O)c1ccc(NC(=O)CC2SC(N3CCCC3)=NC2=O)cc1 (stereo unspecified),-7.3,-3.4,-11.3,1.4,-1.8,-3.8,/,/,/,
Cc1c(Br)c(=O)oc2c(Br)c(O)ccc12,-0.9,-2.6,-4.7,-3.1,0.6,1.0,/,/,/,
O=[N+]([O-])c1cc(/C=N/Nc2nc3ccccc3[nH]2)c(O)cc1O,2.1,17.8*,18.8,16.8,0.9,19.2*,17.3,31.2*,0.3,
O=C(NCc1ccccc1)c1onc(CSc2ccc(Cl)cc2)c1C(=O)NCC1CC1,-9.0,0.8,-11.9,-8.7,2.4,-4.6,/,/,/,
Cc1ccc(NC(=S)Nc2nc(CC(=O)Nc3ccccc3)cs2)cc1,-18.3,10.3,-28.7,-20.6,10.4*,-18.4,/,/,/,PP5 conf=-5.7;PP1 counter 3x=2.0
CC(C)(CO)NC12CC3CC(CC(C3)C1)C2,-2.1,-12.7,-3.7,2.6,10.8*,4.7,/,/,/,PP5 conf=-2.4;PP1 counter 3x=-3.9
O=C(CN(Cc1ccccc1)S(=O)(=O)c1ccc(Br)cc1)NCC1CCCO1 (stereo unspecified),0.1,3.0,2.8,11.2,0.2,-0.3,/,/,/,
SMILES,LYPLA1 inh,PP1 counter,LYPLA2 inh,PME-1 primary,PP5 inh,Fam108B inh,Fam108b inh conf,PP1 confirm,PP5 inh counter,others
CCCc1cc(=O)oc2cc(C)cc(OCC(=O)N[C@@H](CSCc3ccccc3)C(=O)O)c12,2.7,0.5,2.7,5.6,7.2,-3.9,/,/,/,
O=C1CC(c2ccccc2)=NN1c1nc(-c2ccccc2)cs1,-14.2,20.2*,-15.7,10.8,-1.8,19.4*,8.7,3.8,2.2,
Nc1c(S(=O)(=O)O)cc(NC(=O)c2ccccc2)c2c1C(=O)c1ccccc1C2=O,13.9,30.7*,16.2,54.2*,6.7,52.8*,49.6*,18.3*,1.8,
COc1cc(C2C(C(=O)c3ccco3)=C(O)C(=O)N2CC2CCCO2)ccc1O (stereo unspecified),-2.2,2.3,-2.1,5.0,1.2,1.0,/,/,/,
CN(CC(=O)Nc1ccc(N2CCOCC2)cc1)C(=O)CCc1cc(C(C)(C)C)c(O)c(C(C)(C)C)c1,1.2,-0.3,0.0,7.9,2.5,-2.7,/,/,/,
COc1cccc(/C=N/Nc2ccc([N+](=O)[O-])cn2)c1O,-2.7,34.1*,-0.5,74.7*,3.2,50.7*,5.2,24.1*,-0.9,
N#Cc1c(SCC(=O)Nc2nncs2)sc2c(O)cc(=O)[nH]c12,-8.5,42.0*,-1.6,-34.7,-1.6,32.4*,5.8,10.1,5.8,
C=CCn1c(O)c(N=Nc2ccccc2)c2ccccc21,1.1,1.4,7.9,2.0,3.3,3.8,/,/,/,
Cc1c2n(c3ccccc13)CCN(C)C2,0.5,-0.5,0.9,1.1,1.1,-2.6,/,/,/,
Cn1c(O)c(/C=N/NC(=O)c2cc3ccccc3cc2O)c2ccccc21,15.4*,22.4*,2.6,69.8*,2.8,36.4*,31.0*,16.4*,-2.8,LYPLA1 confirm=15.7*

# Source: PubChem BioAssay
